# In PubChem BioAssay AID1523 (The Scripps Research Institute Molecular Screening Center, 2009):
# The other results are listed elsewhere or left out. Values without a mark were called inactive. Calls of active or inactive are those of the source. Rule as the data show it: active = activation above about 12%; inactive = the rest. Non-standard residues stand in square brackets, D forms with d. Residues, ends and D or L forms follow the SMILES beside them. ξ: configuration not given here. ξM = CSCCC(N)C(=O)O
# Target: Sphingosine 1-phosphate receptor 4 (Homo sapiens) (UniProt O95977)
# Sequence (O95977 whole entry, looked up): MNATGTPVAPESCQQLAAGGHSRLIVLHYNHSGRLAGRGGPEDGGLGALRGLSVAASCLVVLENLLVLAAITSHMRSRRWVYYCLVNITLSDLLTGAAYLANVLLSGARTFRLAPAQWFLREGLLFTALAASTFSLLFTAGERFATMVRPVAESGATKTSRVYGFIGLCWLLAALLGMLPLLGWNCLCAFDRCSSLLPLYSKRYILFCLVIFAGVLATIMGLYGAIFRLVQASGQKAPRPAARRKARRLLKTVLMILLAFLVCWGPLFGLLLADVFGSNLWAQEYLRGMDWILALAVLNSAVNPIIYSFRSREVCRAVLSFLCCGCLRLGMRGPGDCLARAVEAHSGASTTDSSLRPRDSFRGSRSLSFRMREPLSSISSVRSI
# Assay: activators of human S1P4 signalling – cell-based, high throughput, confirmation (AID 1523);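 also: 0% = vehicle and 100% = full reference agonist response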
# Settings: S1P4 agonist cell-based reporter assay; at 4.98 µM; active compounds read high
row,Structure (SMILES),activation
1,O=[N+]([O-])c1cccc(Nc2c3ccccc3nc3ccccc23)c1,6.3%
2,CCC(=O)/C(=C(/O)c1ccccc1)c1nc2ccccc2[nH]1,-1.45%
3,COc1ccc(-n2c(C)cc(C(=O)CN3C(=O)NC4(CCc5ccccc54)C3=O)c2C)cc1 (stereo unspecified),-1.26%
4,COc1ccc(C2CC(c3cccs3)=NN2c2ccccc2)cc1 (stereo unspecified),23.1% (active)
5,CC1CCCC(NC(=O)COC(=O)[C@@H]2CC(O)CN2S(=O)(=O)c2ccc3c(c2)OCCO3)C1C (stereo partly specified),-1.06%
6,O=C(CSc1nncn1-c1cccnc1)N1CCOCC1,-1.73%
7,CC(Oc1ccc(Br)cc1Br)C(=O)NC1CCCC1 (stereo unspecified),-1.69%
8,O=C(COC(=O)Cc1ccc(F)cc1)Nc1cc(S(=O)(=O)N2CCOCC2)ccc1N1CCCC1,-0.73%
9,CCC(C)NC(=O)C1c2ccccc2Oc2ccccc21 (stereo unspecified),0.12%
10,O=C(COC(=O)c1cc([N+](=O)[O-])ccc1NCc1ccccc1)NC1CCCCC1,-2.43%
11,CC(=O)Nc1ccccc1NC(=O)c1cc(C)cc(C)c1,-2.02%
12,COC(=O)CNC(=O)C(CCSC)NC(C)=O (stereo unspecified) (Ac-[ξM]-Gly-OMe),-1.87%
13,Cc1ccc(NC(=O)Nc2ccccc2)c(Br)c1,-1.05%
14,N/C(=N\OC(=O)Cc1ccc([N+](=O)[O-])cc1)c1ccccn1,-3.04%
15,COc1ccc(N2C(=O)C(Cc3ccccc3)NC2=S)cc1 (stereo unspecified),-1.44%
16,Cc1cc(C)c(C#N)c(SCC(=O)NN2CC(=O)N(c3ccccc3F)CC2=O)n1,-0.87%
